Test results as given in the supplement of paper PMC11732987, “Enantioselective OTUD7B fragment discovery through chemoproteomics screening and high-throughput optimisation” (Communications Chemistry, 2025).

What was measured:
Assay in all cases: log2 ratio of Biotin-Ahx-Ub-VS probe labelling (fragment/DMSO); higher = less target engagement (more negative = stronger competition), active = hit call of the paper (q ≤ 0.05, log2 ratio ≤ -1)
Details in all cases: compound concentration: 200 uM; treatment time: 3 h
USP34 = USP34 (UniProt Q70CQ2)
Outline: (§1)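 Global-median-normalised Spectronaut label-free quantities were compared by unpaired t-test, and values are average log2 ratios of fragment over vehicle. Only proteins with ≥2 unique peptides were used. HEK293T lysate (495 µg per sample) was treated in triplicate with fragment at 200 µM or vehicle for 3 h and then with Biotin-Ahx-Ub-VS at 0.5 µM final for 1 h. Labelled DUBs were then NeutrAvidin-enriched, digested with LysC and trypsin, and run by diaPASEF LC-MS/MS.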

USP36 = target: T1, USP36 (UniProt Q9P275)
T1 sequence (whole entry): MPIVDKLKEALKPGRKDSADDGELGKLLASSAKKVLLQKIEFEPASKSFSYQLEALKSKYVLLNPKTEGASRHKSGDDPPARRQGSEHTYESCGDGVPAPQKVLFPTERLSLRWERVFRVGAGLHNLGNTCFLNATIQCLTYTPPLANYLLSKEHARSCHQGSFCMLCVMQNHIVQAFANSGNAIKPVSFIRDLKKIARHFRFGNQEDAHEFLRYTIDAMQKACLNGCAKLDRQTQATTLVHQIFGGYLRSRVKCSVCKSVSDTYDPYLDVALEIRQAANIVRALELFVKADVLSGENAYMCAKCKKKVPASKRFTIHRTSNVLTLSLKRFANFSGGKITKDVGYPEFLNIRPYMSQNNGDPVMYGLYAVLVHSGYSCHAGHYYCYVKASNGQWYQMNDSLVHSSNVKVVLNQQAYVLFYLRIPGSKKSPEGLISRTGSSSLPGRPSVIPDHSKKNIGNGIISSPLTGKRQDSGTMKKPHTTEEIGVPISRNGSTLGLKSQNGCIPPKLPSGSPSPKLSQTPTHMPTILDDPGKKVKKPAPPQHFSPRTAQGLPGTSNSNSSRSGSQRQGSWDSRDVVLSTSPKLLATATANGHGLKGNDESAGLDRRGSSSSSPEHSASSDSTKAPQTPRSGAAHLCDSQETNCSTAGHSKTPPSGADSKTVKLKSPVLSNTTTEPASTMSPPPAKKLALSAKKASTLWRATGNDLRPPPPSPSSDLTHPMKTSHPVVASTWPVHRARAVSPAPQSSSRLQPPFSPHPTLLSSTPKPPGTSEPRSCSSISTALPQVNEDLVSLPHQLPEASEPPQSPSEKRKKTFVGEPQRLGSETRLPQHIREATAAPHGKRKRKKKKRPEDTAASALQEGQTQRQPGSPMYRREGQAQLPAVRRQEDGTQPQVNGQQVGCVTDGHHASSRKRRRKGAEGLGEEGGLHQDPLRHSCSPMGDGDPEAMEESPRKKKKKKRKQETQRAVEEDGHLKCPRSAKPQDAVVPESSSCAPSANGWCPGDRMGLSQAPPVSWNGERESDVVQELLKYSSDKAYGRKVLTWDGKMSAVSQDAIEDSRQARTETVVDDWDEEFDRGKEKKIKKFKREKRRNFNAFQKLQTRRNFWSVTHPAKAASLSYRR
Outline: as §1

USP38 = target: T2, USP38 (UniProt Q8NB14)
T2 sequence (whole entry): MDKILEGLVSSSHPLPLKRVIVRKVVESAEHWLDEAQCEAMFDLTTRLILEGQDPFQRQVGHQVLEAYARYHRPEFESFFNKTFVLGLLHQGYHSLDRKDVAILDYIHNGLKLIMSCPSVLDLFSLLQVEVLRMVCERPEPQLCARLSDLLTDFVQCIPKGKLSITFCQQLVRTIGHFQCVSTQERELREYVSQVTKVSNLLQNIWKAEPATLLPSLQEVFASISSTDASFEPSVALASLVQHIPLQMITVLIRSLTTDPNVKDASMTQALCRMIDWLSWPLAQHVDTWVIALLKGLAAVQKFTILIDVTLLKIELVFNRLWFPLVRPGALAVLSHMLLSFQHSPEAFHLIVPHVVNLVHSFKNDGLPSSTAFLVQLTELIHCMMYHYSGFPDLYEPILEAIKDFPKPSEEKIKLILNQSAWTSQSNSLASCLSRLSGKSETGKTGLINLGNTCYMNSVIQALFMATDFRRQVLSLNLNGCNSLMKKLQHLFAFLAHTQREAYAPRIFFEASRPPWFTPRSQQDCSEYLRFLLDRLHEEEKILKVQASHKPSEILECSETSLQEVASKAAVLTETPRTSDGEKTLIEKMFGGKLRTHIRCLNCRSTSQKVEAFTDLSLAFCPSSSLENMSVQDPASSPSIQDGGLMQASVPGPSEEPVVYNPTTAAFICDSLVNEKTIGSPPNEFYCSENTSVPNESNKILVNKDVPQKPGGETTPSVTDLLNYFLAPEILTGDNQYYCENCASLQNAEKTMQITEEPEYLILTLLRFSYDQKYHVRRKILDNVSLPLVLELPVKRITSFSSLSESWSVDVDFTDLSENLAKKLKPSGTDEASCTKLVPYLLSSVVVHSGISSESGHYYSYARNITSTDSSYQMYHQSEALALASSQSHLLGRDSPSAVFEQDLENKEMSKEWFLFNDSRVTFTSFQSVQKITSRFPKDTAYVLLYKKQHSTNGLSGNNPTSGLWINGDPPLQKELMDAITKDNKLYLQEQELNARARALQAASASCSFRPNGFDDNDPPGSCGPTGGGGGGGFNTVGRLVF
Outline: as §1

USP39 = target: T3, USP39 (UniProt Q53GS9)
T3 sequence (whole entry): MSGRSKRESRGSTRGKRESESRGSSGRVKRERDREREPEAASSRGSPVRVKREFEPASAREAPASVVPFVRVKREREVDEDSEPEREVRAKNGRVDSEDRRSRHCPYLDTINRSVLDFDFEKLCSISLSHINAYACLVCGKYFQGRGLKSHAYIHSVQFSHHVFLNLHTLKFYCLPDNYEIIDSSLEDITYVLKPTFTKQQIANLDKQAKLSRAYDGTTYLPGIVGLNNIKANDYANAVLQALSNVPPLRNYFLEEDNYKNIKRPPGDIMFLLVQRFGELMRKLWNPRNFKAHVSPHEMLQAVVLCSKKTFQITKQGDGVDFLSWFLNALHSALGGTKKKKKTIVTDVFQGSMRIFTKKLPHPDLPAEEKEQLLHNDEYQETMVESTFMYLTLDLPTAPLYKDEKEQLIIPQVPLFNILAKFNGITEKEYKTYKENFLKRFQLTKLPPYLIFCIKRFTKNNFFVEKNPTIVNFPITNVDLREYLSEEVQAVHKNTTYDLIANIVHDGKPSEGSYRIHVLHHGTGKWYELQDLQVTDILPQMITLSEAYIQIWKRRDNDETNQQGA
Outline: as §1

USP4 = target: T4, USP4 (UniProt Q13107)
T4 sequence (whole entry): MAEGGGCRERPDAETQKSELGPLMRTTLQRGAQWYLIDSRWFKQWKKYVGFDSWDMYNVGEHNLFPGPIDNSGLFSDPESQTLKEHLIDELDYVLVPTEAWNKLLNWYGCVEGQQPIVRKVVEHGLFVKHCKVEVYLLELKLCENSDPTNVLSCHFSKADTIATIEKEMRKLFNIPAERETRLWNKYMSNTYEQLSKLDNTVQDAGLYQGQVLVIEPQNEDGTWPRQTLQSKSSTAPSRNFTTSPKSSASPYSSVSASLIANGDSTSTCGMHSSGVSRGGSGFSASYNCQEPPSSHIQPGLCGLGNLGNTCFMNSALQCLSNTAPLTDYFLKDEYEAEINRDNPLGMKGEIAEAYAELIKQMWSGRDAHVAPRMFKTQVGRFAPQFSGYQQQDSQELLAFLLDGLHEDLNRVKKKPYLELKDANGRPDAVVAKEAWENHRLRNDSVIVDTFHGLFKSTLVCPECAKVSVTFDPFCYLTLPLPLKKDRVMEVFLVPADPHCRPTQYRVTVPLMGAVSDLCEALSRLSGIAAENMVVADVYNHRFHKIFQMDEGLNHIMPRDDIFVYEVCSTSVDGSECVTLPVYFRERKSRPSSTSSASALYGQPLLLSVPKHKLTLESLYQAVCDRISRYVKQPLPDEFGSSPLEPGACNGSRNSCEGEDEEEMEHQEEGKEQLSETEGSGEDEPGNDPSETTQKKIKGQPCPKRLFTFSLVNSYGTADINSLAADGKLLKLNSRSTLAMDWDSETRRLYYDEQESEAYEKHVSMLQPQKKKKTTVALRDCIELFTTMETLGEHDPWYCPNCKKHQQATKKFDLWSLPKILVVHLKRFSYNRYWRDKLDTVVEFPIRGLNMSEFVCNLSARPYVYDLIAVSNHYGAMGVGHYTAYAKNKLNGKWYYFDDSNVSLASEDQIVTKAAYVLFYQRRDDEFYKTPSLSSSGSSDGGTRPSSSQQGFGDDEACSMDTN
Outline: as §1

Measured: log2 ratio of Biotin-Ahx-Ub-VS probe labelling

USP34, sequence (Q70CQ2 whole entry, the tested form may be a part): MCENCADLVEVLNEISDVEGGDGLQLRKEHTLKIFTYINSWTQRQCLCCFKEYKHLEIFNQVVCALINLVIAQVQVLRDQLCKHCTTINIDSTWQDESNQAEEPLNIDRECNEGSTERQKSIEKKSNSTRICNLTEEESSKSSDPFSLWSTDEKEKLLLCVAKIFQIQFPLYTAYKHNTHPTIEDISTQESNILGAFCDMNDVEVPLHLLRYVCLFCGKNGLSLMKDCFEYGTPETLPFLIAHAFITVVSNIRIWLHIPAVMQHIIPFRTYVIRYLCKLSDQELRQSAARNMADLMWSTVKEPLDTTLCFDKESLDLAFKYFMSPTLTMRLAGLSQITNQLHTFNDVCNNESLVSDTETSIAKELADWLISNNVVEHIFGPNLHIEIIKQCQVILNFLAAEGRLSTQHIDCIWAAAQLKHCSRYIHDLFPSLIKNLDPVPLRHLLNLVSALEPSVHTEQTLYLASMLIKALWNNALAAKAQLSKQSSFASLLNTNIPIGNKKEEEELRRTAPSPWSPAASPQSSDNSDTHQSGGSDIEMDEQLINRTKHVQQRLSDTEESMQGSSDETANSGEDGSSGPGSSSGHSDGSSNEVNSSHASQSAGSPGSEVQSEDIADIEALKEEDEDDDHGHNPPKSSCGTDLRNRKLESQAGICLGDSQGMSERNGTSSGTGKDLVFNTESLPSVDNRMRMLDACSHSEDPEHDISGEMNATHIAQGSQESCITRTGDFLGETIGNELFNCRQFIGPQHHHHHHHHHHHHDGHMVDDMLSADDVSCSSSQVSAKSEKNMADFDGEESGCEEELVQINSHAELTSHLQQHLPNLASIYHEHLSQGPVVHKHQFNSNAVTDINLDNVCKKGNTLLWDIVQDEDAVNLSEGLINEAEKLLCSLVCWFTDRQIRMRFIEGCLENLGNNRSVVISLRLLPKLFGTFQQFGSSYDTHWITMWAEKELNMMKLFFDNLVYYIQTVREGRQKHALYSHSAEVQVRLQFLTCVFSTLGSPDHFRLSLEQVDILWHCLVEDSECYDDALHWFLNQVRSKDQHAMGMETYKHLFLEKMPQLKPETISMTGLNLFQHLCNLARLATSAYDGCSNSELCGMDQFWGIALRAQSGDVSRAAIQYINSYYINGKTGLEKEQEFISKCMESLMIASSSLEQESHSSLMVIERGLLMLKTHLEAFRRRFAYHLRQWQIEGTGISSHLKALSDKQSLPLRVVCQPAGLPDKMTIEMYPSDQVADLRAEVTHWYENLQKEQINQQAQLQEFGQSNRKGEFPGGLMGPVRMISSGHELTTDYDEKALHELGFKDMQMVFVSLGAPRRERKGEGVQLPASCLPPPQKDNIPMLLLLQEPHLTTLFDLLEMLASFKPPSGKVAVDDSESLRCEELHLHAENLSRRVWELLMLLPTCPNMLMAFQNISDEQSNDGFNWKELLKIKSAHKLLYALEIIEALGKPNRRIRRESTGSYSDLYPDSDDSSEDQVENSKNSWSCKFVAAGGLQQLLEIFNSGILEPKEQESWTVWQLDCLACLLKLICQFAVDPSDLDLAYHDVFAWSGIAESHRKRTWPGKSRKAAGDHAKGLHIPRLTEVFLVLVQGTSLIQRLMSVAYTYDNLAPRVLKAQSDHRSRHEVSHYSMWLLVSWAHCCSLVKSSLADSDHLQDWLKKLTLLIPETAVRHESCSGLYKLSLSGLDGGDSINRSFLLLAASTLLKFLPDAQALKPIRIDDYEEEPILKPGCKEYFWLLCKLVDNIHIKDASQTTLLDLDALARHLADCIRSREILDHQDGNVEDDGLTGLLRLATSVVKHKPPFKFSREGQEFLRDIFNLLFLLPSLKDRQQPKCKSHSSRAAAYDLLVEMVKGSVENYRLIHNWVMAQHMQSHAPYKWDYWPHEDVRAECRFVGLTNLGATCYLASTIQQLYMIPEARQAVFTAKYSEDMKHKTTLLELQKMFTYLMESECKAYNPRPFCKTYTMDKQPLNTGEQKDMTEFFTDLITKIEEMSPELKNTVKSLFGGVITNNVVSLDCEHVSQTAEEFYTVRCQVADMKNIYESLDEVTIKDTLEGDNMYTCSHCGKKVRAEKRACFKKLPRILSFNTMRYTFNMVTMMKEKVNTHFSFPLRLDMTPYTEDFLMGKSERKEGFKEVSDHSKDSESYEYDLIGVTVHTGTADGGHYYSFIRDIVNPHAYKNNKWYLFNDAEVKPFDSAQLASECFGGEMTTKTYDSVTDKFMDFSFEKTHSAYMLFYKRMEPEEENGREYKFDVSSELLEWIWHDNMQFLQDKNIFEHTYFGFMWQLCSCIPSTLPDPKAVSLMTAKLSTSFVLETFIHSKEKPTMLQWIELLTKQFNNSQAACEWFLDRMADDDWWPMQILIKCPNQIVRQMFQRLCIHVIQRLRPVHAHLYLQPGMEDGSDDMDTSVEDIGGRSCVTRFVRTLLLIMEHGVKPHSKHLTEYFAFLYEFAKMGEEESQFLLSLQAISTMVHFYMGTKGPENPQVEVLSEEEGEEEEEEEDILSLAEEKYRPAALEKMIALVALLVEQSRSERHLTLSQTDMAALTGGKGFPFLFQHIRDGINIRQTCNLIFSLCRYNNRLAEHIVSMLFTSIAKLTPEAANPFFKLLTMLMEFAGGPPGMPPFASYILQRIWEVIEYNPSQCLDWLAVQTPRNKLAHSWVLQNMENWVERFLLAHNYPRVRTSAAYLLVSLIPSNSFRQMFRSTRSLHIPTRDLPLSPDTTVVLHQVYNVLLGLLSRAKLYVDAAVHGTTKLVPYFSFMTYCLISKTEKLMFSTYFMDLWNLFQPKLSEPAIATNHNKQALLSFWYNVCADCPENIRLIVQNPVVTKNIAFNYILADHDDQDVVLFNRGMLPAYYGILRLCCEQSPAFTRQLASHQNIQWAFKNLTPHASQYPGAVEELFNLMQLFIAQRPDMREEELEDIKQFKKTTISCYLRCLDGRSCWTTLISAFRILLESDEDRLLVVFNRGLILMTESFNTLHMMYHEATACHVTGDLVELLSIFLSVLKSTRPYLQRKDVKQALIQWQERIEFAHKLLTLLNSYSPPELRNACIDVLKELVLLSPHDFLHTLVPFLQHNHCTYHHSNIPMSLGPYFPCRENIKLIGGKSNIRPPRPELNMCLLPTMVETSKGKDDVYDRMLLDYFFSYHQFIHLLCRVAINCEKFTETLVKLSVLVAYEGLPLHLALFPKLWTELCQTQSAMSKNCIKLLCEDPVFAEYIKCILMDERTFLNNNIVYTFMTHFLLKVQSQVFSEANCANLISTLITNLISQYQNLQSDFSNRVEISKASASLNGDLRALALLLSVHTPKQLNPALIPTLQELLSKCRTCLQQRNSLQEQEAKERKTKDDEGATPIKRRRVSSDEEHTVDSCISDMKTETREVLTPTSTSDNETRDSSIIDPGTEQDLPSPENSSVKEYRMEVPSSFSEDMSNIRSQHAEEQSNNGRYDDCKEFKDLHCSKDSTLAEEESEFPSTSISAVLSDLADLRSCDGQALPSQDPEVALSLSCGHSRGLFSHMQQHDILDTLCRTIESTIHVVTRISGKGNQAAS

O=C(CCl)N(C1=CCCCC1)C1CC1
inactive: USP34 -0.0141 | USP36 -0.116 | USP38 -0.172 | USP39 -0.177 | USP4 0.0249
